Results on 1 sequence are retold here after article PMC7862700, “An all-to-all approach to the identification of sequence-specific readers for epigenetic DNA modifications on cytosine”.

Common to all, as to assay: DAPPL (digital affinity profiling via proximity ligation, sequencing); 10 mM Tris-HCl pH 7.5, 50 mM NaCl, 1 mM DTT, 4% glycerol, room temperature, 30 min; GST-TFs on glutathione beads, 16-mer random dsDNA library, 0.1% formaldehyde crosslink after washing; high values mean tight binding
What all share (details): protein: recombinant; tags: N-terminal GST; dsDNA, one strand shown

One experiment deals with T1, FLI1 (Homo sapiens, UniProt Q01543 1-452).
T1 sequence: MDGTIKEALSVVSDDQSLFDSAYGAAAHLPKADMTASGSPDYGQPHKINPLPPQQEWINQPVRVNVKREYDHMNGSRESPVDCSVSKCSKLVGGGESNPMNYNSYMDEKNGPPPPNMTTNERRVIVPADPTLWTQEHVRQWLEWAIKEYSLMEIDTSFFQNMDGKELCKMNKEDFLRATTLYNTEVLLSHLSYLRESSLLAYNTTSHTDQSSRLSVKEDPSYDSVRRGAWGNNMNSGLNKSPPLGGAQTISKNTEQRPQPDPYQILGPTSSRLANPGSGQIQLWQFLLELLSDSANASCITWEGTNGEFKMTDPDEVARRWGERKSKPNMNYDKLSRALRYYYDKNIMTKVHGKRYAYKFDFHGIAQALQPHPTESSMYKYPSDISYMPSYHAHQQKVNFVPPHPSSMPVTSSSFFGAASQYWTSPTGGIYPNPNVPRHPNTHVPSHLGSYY
Summed up: (§1)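 Binding signal is given per hexamer as its read frequency for a factor divided by its frequency in the tag-only sample. GST-fused human transcription factors were expressed in yeast, captured on glutathione beads, barcoded with DNA and pooled with that sample, then incubated with 200 nmole of a 16-mer random double-stranded DNA library in Tris/NaCl/DTT/glycerol buffer for 30 min at room temperature. The pools were then washed, crosslinked, proximity-ligated, amplified by PCR and sequenced on an Illumina NextSeq500.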

Another experiment addresses T2, ELK1 (Homo sapiens, UniProt P19419 1-428).
T2 sequence: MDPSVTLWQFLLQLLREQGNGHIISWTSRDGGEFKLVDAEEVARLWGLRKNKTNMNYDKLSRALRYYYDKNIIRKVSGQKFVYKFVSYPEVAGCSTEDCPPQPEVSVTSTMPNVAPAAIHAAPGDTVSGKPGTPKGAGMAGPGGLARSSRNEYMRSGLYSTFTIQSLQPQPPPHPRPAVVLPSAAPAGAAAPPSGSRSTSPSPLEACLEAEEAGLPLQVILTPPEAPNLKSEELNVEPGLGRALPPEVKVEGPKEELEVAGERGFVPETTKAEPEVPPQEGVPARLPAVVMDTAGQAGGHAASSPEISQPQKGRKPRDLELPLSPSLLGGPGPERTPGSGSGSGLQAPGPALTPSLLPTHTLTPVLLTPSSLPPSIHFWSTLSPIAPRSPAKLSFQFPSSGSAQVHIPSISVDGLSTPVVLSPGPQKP
A digest of the protocol:
as §1

The next experiment deals with T3, GABPA (Homo sapiens, UniProt Q06546 1-454).
T3 sequence: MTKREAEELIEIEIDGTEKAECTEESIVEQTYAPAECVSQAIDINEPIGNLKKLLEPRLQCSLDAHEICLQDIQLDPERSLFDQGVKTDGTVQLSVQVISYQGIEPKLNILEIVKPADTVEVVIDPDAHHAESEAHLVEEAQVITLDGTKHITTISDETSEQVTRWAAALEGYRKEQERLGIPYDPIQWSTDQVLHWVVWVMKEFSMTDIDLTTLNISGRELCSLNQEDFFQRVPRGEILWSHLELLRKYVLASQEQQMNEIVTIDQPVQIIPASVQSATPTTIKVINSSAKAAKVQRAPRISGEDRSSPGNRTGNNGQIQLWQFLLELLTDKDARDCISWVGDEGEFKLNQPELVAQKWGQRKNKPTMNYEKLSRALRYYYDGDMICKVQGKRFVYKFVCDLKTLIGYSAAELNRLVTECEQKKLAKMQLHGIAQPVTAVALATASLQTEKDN
A digest of the protocol:
as §1

Another experiment addresses T4, ERG (Homo sapiens, UniProt P11308 1-479).
T4 sequence: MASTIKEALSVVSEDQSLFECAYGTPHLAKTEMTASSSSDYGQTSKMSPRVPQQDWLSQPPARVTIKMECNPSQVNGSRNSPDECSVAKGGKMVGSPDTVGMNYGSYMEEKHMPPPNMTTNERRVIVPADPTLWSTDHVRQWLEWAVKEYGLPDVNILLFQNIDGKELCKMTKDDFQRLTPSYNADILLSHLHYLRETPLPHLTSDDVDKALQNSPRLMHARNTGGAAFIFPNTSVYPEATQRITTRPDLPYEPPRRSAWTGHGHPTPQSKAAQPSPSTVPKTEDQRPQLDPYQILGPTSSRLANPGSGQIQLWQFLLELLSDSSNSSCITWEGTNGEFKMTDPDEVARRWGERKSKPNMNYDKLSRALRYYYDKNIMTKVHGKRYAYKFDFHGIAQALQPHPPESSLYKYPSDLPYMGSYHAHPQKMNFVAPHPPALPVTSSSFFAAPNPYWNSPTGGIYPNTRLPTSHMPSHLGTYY
A digest of the protocol:
as §1

The next experiment concerns the target ELF1 (Homo sapiens, UniProt P32519 1-619). A digest of the protocol:
as §1

The target in the next experiment is T5, EHF (Homo sapiens, UniProt Q9NZC4 1-300).
T5 sequence: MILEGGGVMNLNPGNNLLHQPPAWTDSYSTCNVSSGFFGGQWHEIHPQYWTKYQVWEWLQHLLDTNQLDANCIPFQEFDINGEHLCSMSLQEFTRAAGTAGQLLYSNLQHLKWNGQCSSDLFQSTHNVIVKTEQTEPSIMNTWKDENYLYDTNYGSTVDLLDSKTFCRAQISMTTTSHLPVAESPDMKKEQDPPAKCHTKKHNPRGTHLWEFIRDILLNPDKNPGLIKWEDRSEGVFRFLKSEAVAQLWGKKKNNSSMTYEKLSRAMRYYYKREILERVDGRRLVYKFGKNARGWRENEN
Summed up: as §1

The target in a further experiment is SPI1 (Homo sapiens, UniProt P17947 1-270). A digest of the protocol: as §1
Another experiment deals with SPIB (Homo sapiens, UniProt Q01892 1-262). A digest of the protocol: as §1
SPIB, sequence (Q01892 whole entry): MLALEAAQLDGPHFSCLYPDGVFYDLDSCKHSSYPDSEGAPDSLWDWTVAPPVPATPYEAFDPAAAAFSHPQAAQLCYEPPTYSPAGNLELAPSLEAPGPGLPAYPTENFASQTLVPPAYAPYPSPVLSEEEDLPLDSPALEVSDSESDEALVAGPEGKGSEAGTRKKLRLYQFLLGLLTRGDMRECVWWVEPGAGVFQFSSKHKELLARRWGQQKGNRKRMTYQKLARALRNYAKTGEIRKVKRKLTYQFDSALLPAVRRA
The next experiment concerns the target T6, ELK3 (Homo sapiens, UniProt P41970 1-407).
T6 sequence: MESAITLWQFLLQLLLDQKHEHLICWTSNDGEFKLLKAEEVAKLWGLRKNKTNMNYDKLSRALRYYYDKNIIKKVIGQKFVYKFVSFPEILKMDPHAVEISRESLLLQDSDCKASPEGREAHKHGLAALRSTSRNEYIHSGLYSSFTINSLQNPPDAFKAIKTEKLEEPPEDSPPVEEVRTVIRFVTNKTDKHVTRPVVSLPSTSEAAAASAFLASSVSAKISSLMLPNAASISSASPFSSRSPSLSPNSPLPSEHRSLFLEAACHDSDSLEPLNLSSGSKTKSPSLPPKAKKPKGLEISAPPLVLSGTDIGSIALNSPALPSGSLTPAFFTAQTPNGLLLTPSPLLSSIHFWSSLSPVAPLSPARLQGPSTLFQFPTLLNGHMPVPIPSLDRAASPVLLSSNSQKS
Summed up:
as §1

In the next experiment the target is T7, FEV (Homo sapiens, UniProt Q99581 1-238).
T7 sequence: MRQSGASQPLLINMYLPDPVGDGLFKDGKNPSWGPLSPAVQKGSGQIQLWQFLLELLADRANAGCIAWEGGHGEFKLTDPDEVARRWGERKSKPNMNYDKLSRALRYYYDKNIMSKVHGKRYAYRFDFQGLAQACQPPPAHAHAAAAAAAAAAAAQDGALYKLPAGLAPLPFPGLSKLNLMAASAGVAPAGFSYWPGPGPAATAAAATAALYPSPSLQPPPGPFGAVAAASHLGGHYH
Summed up: as §1

A further experiment concerns the target ETV5 (Homo sapiens, UniProt P41161 1-510). Summed up:
as §1

For another experiment, the target named is T8, SPIC (Homo sapiens, UniProt Q8N5J4 1-248).
T8 sequence: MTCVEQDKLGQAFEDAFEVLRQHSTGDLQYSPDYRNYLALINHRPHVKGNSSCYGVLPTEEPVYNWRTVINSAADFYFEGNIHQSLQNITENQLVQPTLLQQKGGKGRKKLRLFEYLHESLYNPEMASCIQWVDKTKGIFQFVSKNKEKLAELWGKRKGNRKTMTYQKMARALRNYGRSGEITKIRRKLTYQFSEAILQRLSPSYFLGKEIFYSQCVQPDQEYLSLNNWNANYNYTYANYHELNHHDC
A digest of the protocol:
as §1

The next experiment concerns the target ELF4 (Homo sapiens, UniProt Q99607 1-663). A digest of the protocol:
as §1

The next experiment addresses T9, ELK4 (Homo sapiens, UniProt P28324-2 1-405).
T9 sequence: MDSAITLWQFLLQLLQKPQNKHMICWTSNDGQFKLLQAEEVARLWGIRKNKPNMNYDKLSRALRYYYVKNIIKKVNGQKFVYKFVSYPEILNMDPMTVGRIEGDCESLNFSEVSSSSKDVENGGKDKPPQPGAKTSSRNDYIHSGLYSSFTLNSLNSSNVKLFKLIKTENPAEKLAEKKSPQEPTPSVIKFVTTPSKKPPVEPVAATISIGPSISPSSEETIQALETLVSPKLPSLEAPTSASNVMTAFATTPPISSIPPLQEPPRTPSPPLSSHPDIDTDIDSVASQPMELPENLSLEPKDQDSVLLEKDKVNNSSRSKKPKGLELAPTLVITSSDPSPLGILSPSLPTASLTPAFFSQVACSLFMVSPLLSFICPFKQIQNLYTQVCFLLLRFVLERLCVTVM
A digest of the protocol:
as §1

A further experiment addresses T10, ETV2 (Homo sapiens, UniProt O00321 1-342).
T10 sequence: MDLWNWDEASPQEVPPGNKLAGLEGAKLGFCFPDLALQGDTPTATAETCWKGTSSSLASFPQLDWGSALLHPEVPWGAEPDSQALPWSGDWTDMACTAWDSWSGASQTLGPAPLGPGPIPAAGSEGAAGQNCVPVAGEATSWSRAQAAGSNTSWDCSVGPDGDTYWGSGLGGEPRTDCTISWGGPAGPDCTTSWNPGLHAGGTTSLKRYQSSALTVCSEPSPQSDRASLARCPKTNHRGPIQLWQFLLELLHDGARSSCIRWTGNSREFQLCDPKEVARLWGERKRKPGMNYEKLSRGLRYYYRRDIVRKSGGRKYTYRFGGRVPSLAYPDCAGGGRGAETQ
A digest of the protocol:
as §1

The target in another experiment is T11, ELF3 (Homo sapiens, UniProt P78545 1-371).
T11 sequence: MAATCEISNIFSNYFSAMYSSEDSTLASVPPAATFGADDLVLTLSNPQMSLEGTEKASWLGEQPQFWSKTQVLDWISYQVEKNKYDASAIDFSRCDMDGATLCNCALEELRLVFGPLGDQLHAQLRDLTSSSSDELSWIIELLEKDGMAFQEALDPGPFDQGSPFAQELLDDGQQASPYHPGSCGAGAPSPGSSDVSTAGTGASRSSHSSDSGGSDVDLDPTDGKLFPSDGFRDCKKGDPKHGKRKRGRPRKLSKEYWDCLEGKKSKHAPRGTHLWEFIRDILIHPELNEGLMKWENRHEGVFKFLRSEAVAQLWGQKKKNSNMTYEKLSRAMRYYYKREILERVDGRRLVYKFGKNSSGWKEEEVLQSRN
A digest of the protocol: as §1

The next experiment concerns the target CRX (Homo sapiens, UniProt O43186 1-299). Summed up: as §1
A further experiment deals with ETV1 (Homo sapiens, UniProt P50549 1-477). A digest of the protocol: as §1
ETV1, sequence (P50549 whole entry): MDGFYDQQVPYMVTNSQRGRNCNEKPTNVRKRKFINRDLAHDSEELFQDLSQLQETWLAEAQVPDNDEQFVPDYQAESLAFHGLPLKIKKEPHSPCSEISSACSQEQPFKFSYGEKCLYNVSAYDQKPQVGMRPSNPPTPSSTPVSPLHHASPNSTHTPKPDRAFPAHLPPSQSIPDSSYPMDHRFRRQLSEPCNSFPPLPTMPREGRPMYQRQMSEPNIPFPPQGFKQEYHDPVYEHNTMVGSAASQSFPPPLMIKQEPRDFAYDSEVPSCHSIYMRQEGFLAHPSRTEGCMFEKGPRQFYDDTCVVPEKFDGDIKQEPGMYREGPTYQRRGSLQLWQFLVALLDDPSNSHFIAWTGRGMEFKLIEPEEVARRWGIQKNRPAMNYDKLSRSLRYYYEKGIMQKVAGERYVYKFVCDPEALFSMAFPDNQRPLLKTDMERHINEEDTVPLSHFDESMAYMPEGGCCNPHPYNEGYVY

CRX, sequence (O43186 whole entry): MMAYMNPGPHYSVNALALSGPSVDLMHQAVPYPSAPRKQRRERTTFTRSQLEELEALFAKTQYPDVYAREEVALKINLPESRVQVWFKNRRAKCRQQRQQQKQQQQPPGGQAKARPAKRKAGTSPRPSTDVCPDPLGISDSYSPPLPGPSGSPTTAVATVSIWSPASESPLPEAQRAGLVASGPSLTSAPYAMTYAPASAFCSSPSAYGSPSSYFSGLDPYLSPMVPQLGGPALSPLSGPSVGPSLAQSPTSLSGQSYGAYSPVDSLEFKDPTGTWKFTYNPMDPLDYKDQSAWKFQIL
ELF1, sequence (P32519 whole entry): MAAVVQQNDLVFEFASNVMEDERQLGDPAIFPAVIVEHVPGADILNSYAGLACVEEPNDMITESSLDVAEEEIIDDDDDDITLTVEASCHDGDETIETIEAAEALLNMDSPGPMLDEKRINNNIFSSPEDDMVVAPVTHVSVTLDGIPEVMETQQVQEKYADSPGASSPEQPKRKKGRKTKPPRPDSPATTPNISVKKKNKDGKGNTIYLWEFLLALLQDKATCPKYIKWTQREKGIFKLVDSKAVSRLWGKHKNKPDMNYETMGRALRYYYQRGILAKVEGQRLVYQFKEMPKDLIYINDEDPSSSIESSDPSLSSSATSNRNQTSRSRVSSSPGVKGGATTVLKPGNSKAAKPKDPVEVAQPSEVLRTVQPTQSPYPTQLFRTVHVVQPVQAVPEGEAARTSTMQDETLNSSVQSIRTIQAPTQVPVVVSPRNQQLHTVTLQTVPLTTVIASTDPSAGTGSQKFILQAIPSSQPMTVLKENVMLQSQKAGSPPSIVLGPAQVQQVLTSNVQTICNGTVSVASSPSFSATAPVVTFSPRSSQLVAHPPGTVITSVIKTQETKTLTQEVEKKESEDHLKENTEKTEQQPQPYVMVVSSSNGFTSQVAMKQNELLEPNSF
ETV5, sequence (P41161 whole entry): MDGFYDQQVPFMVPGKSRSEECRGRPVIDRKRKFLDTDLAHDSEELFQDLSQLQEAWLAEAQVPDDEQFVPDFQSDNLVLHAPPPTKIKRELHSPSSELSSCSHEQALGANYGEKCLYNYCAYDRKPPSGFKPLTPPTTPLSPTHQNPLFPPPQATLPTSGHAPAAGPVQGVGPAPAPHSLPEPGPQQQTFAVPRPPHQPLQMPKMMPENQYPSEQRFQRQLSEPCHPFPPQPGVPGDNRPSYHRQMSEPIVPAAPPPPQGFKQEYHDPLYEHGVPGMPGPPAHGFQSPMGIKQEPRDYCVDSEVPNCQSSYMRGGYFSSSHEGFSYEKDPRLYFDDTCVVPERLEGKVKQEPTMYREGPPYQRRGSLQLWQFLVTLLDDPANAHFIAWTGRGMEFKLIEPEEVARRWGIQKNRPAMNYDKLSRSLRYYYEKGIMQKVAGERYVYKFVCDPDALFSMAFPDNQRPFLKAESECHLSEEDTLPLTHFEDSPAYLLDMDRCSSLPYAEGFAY
ELF4, sequence (Q99607 whole entry): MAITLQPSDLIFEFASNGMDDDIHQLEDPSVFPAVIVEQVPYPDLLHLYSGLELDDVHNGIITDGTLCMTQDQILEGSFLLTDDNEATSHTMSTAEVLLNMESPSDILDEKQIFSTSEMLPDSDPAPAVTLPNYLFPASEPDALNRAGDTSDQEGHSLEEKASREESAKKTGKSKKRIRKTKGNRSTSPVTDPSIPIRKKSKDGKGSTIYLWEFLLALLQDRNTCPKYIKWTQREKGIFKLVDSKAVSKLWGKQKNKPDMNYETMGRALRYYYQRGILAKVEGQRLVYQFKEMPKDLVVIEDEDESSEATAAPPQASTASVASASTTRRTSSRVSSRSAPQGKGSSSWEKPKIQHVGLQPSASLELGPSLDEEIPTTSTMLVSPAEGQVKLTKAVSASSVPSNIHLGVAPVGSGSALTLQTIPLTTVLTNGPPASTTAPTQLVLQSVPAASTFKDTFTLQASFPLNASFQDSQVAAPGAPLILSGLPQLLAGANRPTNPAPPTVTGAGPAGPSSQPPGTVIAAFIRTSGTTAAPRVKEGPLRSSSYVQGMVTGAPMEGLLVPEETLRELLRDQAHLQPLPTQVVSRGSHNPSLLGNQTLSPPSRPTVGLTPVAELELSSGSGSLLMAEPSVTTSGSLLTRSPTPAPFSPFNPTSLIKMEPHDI

Take CCGCCA: the binding signal with FLI1 was 1.38 fold enrichment (6-mer frequency, TF over GST control); with ELK1, 1.31 fold enrichment (6-mer frequency, TF over GST control); with GABPA, 1.29 fold enrichment (6-mer frequency, TF over GST control); with ERG, 1.3 fold enrichment (6-mer frequency, TF over GST control); in the experiment with ELF1 it was 1.32 fold enrichment (6-mer frequency, TF over GST control); with EHF, 1.37 fold enrichment (6-mer frequency, TF over GST control). In addition, the binding signal is 1.3 fold enrichment (6-mer frequency, TF over GST control) in the experiment with SPI1; 1.09 fold enrichment (6-mer frequency, TF over GST control) in the experiment with SPIB; 1.34 fold enrichment (6-mer frequency, TF over GST control) with ELK3; 1.37 fold enrichment (6-mer frequency, TF over GST control) in the experiment with FEV; 1.21 fold enrichment (6-mer frequency, TF over GST control) with ETV5; 1.37 fold enrichment (6-mer frequency, TF over GST control) in the experiment with SPIC. Also, the binding signal in the experiment with ELF4 was 1.45 fold enrichment (6-mer frequency, TF over GST control); with ELK4, 1.44 fold enrichment (6-mer frequency, TF over GST control); with ETV2, 1.19 fold enrichment (6-mer frequency, TF over GST control); with ELF3, 1.48 fold enrichment (6-mer frequency, TF over GST control); with CRX it was 1.02 fold enrichment (6-mer frequency, TF over GST control); in the experiment with ETV1, 1.32 fold enrichment (6-mer frequency, TF over GST control).
